# In PubChem BioAssay (NCI):
# Compounds without any hit were thinned out: in the full panel of roughly 83,000, 20% have a hit.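 For each line, cells grew in 96-well plates with the test compound present at a single concentration for 48 hours.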 Unmarked numbers belong to inactive results. The source made the active and inactive calls.
# Test system: A549/ATCC NSCLC
# Test: NCI-60 one-dose screen, 48 h (100 = growth as untreated, 0 = no growth, -100 = all killed)
# Conditions: 10 µM unless noted
# Description: Growth inhibition of the A549/ATCC human Non-Small Cell Lung tumor cell line is measured as a screen for anti-cancer activity. Cells are grown in 96 well plates and exposed to the test compound for 48 hours. Compounds are tested at a single concentration, which is 10^-5 M for most compounds. The reported endpoint is percent growth (GI% or GIPRCNT), where numbers from 0 - 100% represent growth inhibition, and numbers from -100% - 0 represent cell death. For example, a value of 40 represents 60% growth inhibition. A value of 0 means no net growth occurred over the course of the experiment. A value of -40 indicates 40% of cells at the beginning of the experiment died by the end of the experiment. A value of -100 means all cells are dead at the end of the experiment.
# NCI-60 Human Tumor Cell Lines Screen was performed using the standard one-dose NCI protocol, which is described in more detail at https://dtp.cancer.gov/discovery_development/nci-60/default.htm.
# Compounds with GIPRCNT values below 10 were considered active. Activity score was based on GIPRCNT using the following formula: […]
# Score is 0 for GIPRCNT values of 100 or above, 50 for GIPRCNT values of 0, and 100 for GIPRCNT values of -100.
row,Structure (SMILES),growth
1,NC/C(=C/F)COc1ccc2nc(NCc3cccnc3)oc2c1,95.3%
2,c1ccc(C(c2nc3ncncc3[nH]2)N2CSc3nc4ccccc4n3C2)cc1 (stereo not given),107%
3,Cc1nn(-c2ccccc2)c2ncnc(N/N=C/c3ccccc3O)c12,11.7%
4,CC(=O)c1cc(C(=O)N2c3ccccc3Sc3ccccc32)n2ccc3ccccc3c12,50.3%
5,Cc1cc(C)cc(C(=O)Nc2cccc(C#Cc3cccc4[nH]nc(N)c34)c2)c1,54.8%
6,CCCCCc1ccc(S(=O)(=O)Nc2cccc(-c3csc(NCCN4CCN(C)CC4)n3)c2)cc1,72.6%
7,CC1(C)[C@@H](O)CC[C@]2(C)[C@H]3CC[C@@H]4[C@H]5[C@H](C(=O)/C=C\c6ccccn6)CC[C@]5(O)CC[C@@]4(C)[C@]3(C)CC[C@@H]12,49.7%
8,O=C(NNc1nc2cc(F)ccc2n2c(CN3CCC(O)C3)ccc12)c1cnccn1 (stereo not given),15.2%
9,COc1c(N2CC3CCCNC3C2)c(F)cc2c(=O)c(C(=O)N/N=C/c3ccc(Br)cc3)cn(C3CC3)c12 (stereo not given),83.1%
10,NS(=O)(=O)c1ccc(Nc2nc(N/N=C/c3ccccn3)nc(Nc3ccccc3)n2)cc1,35.1%
11,COc1ccc([C@@H]2c3[nH]c4ccccc4c3C[C@H]3C(=O)N(C4CCN(CC5CCCCC5)CC4)CC(=O)N23)c(OC)c1,72.2%
12,C=CCn1c(SCC(=O)Nc2ccc(C(=O)/C=C/c3ccc(Br)cc3)cc2)nnc1-c1c[nH]c2ccccc12,73.5%
13,O=C1CCC(N2C(=O)c3ccc(NS(=O)(=O)c4ccccc4OC(F)(F)F)cc3C2=O)C(=O)N1 (stereo not given),78.7%
14,CCCn1cnc2c(c1=N)C(c1ccc(OC)cc1)c1sc3c(CC)cccc3c1O2 (stereo not given),40.6%
15,C[C@H]1c2[nH]c3ccccc3c2C[C@H]2C(=O)N(CCCCCCC(=O)NO)CC(=O)N21,98%
16,COc1ccc2c(c1)c(CC(=O)[Se]CCC#N)c(C)n2C(=O)c1ccc(Cl)cc1,2.64% (active)
17,CCn1c(SCC(=O)Nc2cccc(C(=O)/C=C/c3ccccc3Cl)c2)nc2ccccc2c1=O,78.6%
18,COc1cc2oc(-c3cccc(C(=O)N[C@@H](CC(C)C)C(=O)OC(C)(C)C)c3)cc(=O)c2c(OC)c1OC,76%
19,COc1ccc(C2CC(c3cccc(Nc4nc(Cl)nc5cc(OC)c(OC)cc45)c3)=Nc3c(N)nc(N)nc3N2)cc1 (stereo not given),82.3%
20,COc1cc(/C=C2\C(=O)Nc3ccccc32)ccc1OCc1ccc(Cl)cc1,107%

row,Structure (SMILES),growth
1,O=C1C(c2ccccc2)=C(N2CCc3ccccc32)OC1(Cl)Cl,85%
2,C=C(C=O)[C@@H]1CC[C@]2(C)[C@H](C(=O)C=C3[C@H]4C[C@](C)(C(=O)OC)CC[C@]4(C)CC[C@]32C)[C@@]1(C)CCC#N,104%
3,CCCSc1nc(Nc2ccc(/C(C)=N\NC(N)=S)cc2)c(C#N)c(-c2ccccc2)n1,43.7%
4,CNc1ncc2cc(-c3ccc(-c4ncccc4F)cc3Cl)c(=O)n(CC3OCC(N)CO3)c2n1 (stereo not given),57.1%
5,CCN(CC)c1cn(-c2ccc(S(N)(=O)=O)cc2)nn1,105%
6,CC/C(=C/c1cc(OC)ccc1O)c1ccc2cc(OC)ccc2[o+]1,58.3%
7,O=C(NNc1nc2cc(F)ccc2n2c(CN3CC4CNCC4C3)ccc12)c1cnccn1 (stereo not given),21.5%
8,Nc1nc(-c2cccc([N+](=O)[O-])c2)c(N=Nc2ccccc2)s1,60%
9,O=c1[nH]c(Sc2sc3ccc(Cl)cc3c2CBr)nc(=S)[nH]1,39.8%
10,COc1ccc(C(=O)CSc2nc3c(c(Nc4ccc(S(N)(=O)=O)cc4)n2)CCCC3)cc1,92.7%
11,CNC1CCc2c(sc(NC(=O)c3ccc(C(C)(C)C)cc3)c2C(N)=O)C1 (stereo not given),31%
12,O=C1CCCc2nc(Nc3ccc(S(=O)(=O)Nc4ccc([N+](=O)[O-])cc4)cc3)ncc21,104%
13,CCCCCc1ccc(S(=O)(=O)Nc2cc(-c3csc(NC(=O)CN4CCN(C)CC4)n3)ccc2N2CCN(C)CC2)cc1,15.7%
14,NC(N)=Nc1ccc(Oc2cccc(NC(N)=Nc3ccc(I)cc3F)c2)cc1,68.7%
15,Cc1nn(-c2ccccc2)c2ncnc(N/N=C/c3ccccc3)c12,92.4%
16,CN(C)CCCOc1ccc2c(c1)CN(C(=O)c1cc(C(=O)N3Cc4cccc(F)c4C3)ccc1O)C2,101%
17,Cc1ccc(S(=O)(=O)NCCNc2nc(Nc3ccc(N4CCN(C)CC4)cc3)nc3ccsc23)cc1,93.8%
18,COc1cc2nc(Cl)nc(Nc3cccc(C4=Nc5c(N)nc(N)nc5NC(c5ccccc5)C4)c3)c2cc1OC (stereo not given),87.5%
19,CCc1cccc(NC(=O)CNc2cc(S(=O)(=O)N(C)C)cc(C)c2C)c1,85.2%
20,CCCCCc1ccc(S(=O)(=O)Nc2cccc(-c3csc(NC(=O)CN4CCN(CCO)CC4)n3)c2)cc1,78.9%
